Measured values reported in PubChem BioAssay (NCATS).
Inconclusive results are not listed. Unmarked numbers belong to inactive results. The call rests on the fitted dose curve; in most records, active means well fitted inhibition curve with a large enough effect; inconclusive means small, poorly fitted or top-dose-only effect; inactive means flat fitted curve, though single readings scatter.

The compounds below were run on 7G8 (assay: qHTS profiling for inhibitors of Plasmodium falciparum proliferation (AID 504749;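 further: 0% = DMSO vehicle and full inhibition = artemisinin control; nearly all actives have a fitted effect of over 60% in size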)). Details: P. falciparum in erythrocytes, SYBR Green DNA, 72 h; series mostly up to 28.7 µM; activity, negative = inhibition: at the top concentration.
Procedure, shortened: (§1)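 P. falciparum-infected erythrocytes (0.3% parasitemia, 2.5% hematocrit) incubated with compound 72 h at 37 C, 5% CO2. Parasite DNA detected by SYBR Green after lysis, overnight at room temperature; normalised to 0.29 uM artemisinin and DMSO.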

Structure (SMILES) | activity, negative = inhibition
CC(C)C[C@@H](N)C(=O)O | -25.1%
COc1ccc(O)cc1 | -8.42%
COc1ccccc1OC(=O)Oc1ccccc1OC | -2.72%
CCCNC(C)(C)COC(=O)c1ccccc1 | -25.6%
Cc1cccc(C)c1NC(=O)CC12CCCN1CCC2 | -20.6%
C[C@@H]1O[C@@H](OC[C@H]2O[C@@H](Oc3c(-c4ccc(O)c(O)c4)oc4cc(O)cc(O)c4c3=O)[C@H](O)[C@@H](O)[C@@H]2O)[C@H](O)[C@H](O)[C@H]1O | -0.833%
COC(=O)c1cccnc1 | 13.2%
CC(C(=O)O)c1ccc2c(c1)Cc1cccnc1O2 (configuration not stated) | -8.48%
CCS(=O)(=O)CCn1c([N+](=O)[O-])cnc1C | 5.84% [at 12.8 µM]
CCOc1ccc(C(=O)OCCN(CC)CC)cc1 | -7.47%
CC(C)c1cc2c(cc1S(=O)(=O)O)[C@@]1(C)CCC[C@@](C)(C(=O)O)[C@@H]1CC2 | -17.6%
CCN(CC)CC1CCCCN1CC(=O)N1c2ccccc2C(=O)Nc2cccnc21 (configuration not stated) | -21.2%
Cc1cc(=O)[nH]c(=S)[nH]1 | -15.8%
CCOc1cc(NC(C)=O)ccc1C(=O)OC | -14%
CCCCCCCCCCCCCCCCN | -4.97%
NNC(=O)CP(=O)(c1ccccc1)c1ccccc1 | -7.58%
CCCCCC(N)=O | 1.57%
O[C@@H]1CO[C@H]2[C@@H]1OC[C@@H]2O | -23.8%

Structure (SMILES) | activity, negative = inhibition
CCCCCCCCCCCCCCCCCCO | -8.43%
NNc1nnc(NN)c2ccccc12 | -12.5%
CN/C(=C\[N+](=O)[O-])NCCSCc1csc(CN(C)C)n1 | 9.72% [at 12.8 µM]
CC(=O)OCC(COC(C)=O)OC(C)=O | 6.7%
O=C(O)c1ccccc1C(=O)Nc1ccc(S(=O)(=O)Nc2nccs2)cc1 | -8.64%
O=C(NCN1CCOCC1)c1cnccn1 | -9.84%
COc1ccc(C(=O)N2CCN(CC(=O)N3CCOCC3)CC2)cc1 | -4.24%
COC(=O)c1ccc(O)cc1 | -16.2%
O=c1[nH]c(=O)c2ccccc2o1 | -5.76%
NC(=O)CC[C@@H](N)C(=O)O | 5.69%
O=C(O)Cc1cn(-c2ccccc2)nc1-c1ccc(Cl)cc1 | -28.9%
Cc1c(Cn2ccnc2)c2ccccc2n1CCC(=O)O | -6.96%
O=c1[nH]cnc2nc[nH]c12 | -9.19%
CCN(CC)S(=O)(=O)c1ccc(C(=O)O)cc1 | -4.96%
N[C@@H](Cc1ccc(O)cc1)C(=O)O | 18%
NS(=O)(=O)c1ccc(NC(=O)CCC(=O)O)cc1 | -12.1%
CNCc1ccccc1 | -18.5%
O=C(OOC(=O)c1ccccc1)c1ccccc1 | 5.5%

What follows are compounds tested on AA1029 in the same assay as above. Details: P. falciparum in erythrocytes, SYBR Green DNA, 72 h; series mostly up to 28.7 µM; activity, negative = inhibition: at the top concentration.
Procedure, shortened: as §1

Structure (SMILES) | activity, negative = inhibition
CC(C)C[C@@H](N)C(=O)O | 9.27%
COc1ccc(O)cc1 | 2.05%
COc1ccccc1OC(=O)Oc1ccccc1OC | -2.04%
CCCNC(C)(C)COC(=O)c1ccccc1 | -11.1%
Cc1cccc(C)c1NC(=O)CC12CCCN1CCC2 | -15.9%
C[C@@H]1O[C@@H](OC[C@H]2O[C@@H](Oc3c(-c4ccc(O)c(O)c4)oc4cc(O)cc(O)c4c3=O)[C@H](O)[C@@H](O)[C@@H]2O)[C@H](O)[C@H](O)[C@H]1O | 9.8%
COC(=O)c1cccnc1 | -0.488%
CC(C(=O)O)c1ccc2c(c1)Cc1cccnc1O2 (configuration not stated) | -7.38%
CCS(=O)(=O)CCn1c([N+](=O)[O-])cnc1C | 0.812% [at 12.8 µM]
CCOc1ccc(C(=O)OCCN(CC)CC)cc1 | -0.961%
CC(C)c1cc2c(cc1S(=O)(=O)O)[C@@]1(C)CCC[C@@](C)(C(=O)O)[C@@H]1CC2 | -5.05%
CCN(CC)CC1CCCCN1CC(=O)N1c2ccccc2C(=O)Nc2cccnc21 (configuration not stated) | 2.73%
Cc1cc(=O)[nH]c(=S)[nH]1 | 1.17%
CCOc1cc(NC(C)=O)ccc1C(=O)OC | 3.03%
CCCCCCCCCCCCCCCCN | 2.99%
NNC(=O)CP(=O)(c1ccccc1)c1ccccc1 | 0.807%
CCCCCC(N)=O | 3.86%
O[C@@H]1CO[C@H]2[C@@H]1OC[C@@H]2O | 2.59%

Structure (SMILES) | activity, negative = inhibition
CCCCCCCCCCCCCCCCCCO | 2.75%
NNc1nnc(NN)c2ccccc12 | 2.31%
CN/C(=C\[N+](=O)[O-])NCCSCc1csc(CN(C)C)n1 | 6.55% [at 12.8 µM]
CC(=O)OCC(COC(C)=O)OC(C)=O | 11.3%
O=C(O)c1ccccc1C(=O)Nc1ccc(S(=O)(=O)Nc2nccs2)cc1 | 2.35%
O=C(NCN1CCOCC1)c1cnccn1 | -7.24%
COc1ccc(C(=O)N2CCN(CC(=O)N3CCOCC3)CC2)cc1 | -8.28%
COC(=O)c1ccc(O)cc1 | 9.65%
O=c1[nH]c(=O)c2ccccc2o1 | -4.89%
NC(=O)CC[C@@H](N)C(=O)O | 16%
O=C(O)Cc1cn(-c2ccccc2)nc1-c1ccc(Cl)cc1 | -3.07%
Cc1c(Cn2ccnc2)c2ccccc2n1CCC(=O)O | -18.6%
O=c1[nH]cnc2nc[nH]c12 | -5.08%
CCN(CC)S(=O)(=O)c1ccc(C(=O)O)cc1 | 4.57%
N[C@@H](Cc1ccc(O)cc1)C(=O)O | 1.06%
NS(=O)(=O)c1ccc(NC(=O)CCC(=O)O)cc1 | -0.0043%
CNCc1ccccc1 | -2.62%
O=C(OOC(=O)c1ccccc1)c1ccccc1 | 11.3%
